The panel holds about 83,000 compounds, 20% with a hit somewhere; the sample as a whole holds those more often.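 Values shown are percent growth following 48 h exposure of cells in 96-well plates to a single concentration of compound; below 10 was considered active.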 The source made the active and inactive calls.
Legend:
Assay in all cases: NCI-60 one-dose screen, 48 h (100 = growth as untreated, 0 = no growth, -100 = all killed)
Settings in all cases: 10 µM unless noted
SK-MEL-2 melanoma = system: SK-MEL-2 melanoma
EKVX NSCLC = system: EKVX NSCLC
SN12C renal = system: SN12C renal
UO-31 renal = system: UO-31 renal
TK-10 renal = system: TK-10 renal
ACHN renal = system: ACHN renal
A498 renal = system: A498 renal
CCRF-CEM leukemia = system: CCRF-CEM leukemia
MOLT-4 leukemia = system: MOLT-4 leukemia
SR leukemia = system: SR leukemia
RPMI-8226 leukemia = system: RPMI-8226 leukemia
OVCAR-8 ovarian = system: OVCAR-8 ovarian
OVCAR-5 ovarian = system: OVCAR-5 ovarian
OVCAR-4 ovarian = system: OVCAR-4 ovarian
SK-OV-3 ovarian = system: SK-OV-3 ovarian
IGROV1 ovarian = system: IGROV1 ovarian
OVCAR-3 ovarian = system: OVCAR-3 ovarian
HS 578T breast = system: HS 578T breast
NCI/ADR-RES ovarian = system: NCI/ADR-RES ovarian
CAKI-1 renal = system: CAKI-1 renal

Measured: growth

Cc1ccc(-c2nc(/C=C3/C(=O)Nc4ccccc43)c3ccccn23)cc1
inactive: SK-MEL-2 melanoma 39.3% | EKVX NSCLC 80.1% | SN12C renal 82.6% | UO-31 renal 54.3% | TK-10 renal 88.9% | ACHN renal 16.6% | A498 renal 104% | CCRF-CEM leukemia 84.3% | MOLT-4 leukemia 72.2% | SR leukemia 73.4% | RPMI-8226 leukemia 79.3% | OVCAR-8 ovarian 82% | OVCAR-5 ovarian 80.5% | OVCAR-4 ovarian 115% | SK-OV-3 ovarian 92.6% | IGROV1 ovarian 22.9% | OVCAR-3 ovarian 119% | HS 578T breast 85.7% | NCI/ADR-RES ovarian 75.6%

CCN(CC)CCNC(=O)c1cn2ncnc(Oc3ccc(NC(=O)Nc4ccc(Cl)c(C(F)(F)F)c4)c(F)c3)c2c1C
active: SK-MEL-2 melanoma -36.9% | UO-31 renal -53% | ACHN renal -44.5% | CCRF-CEM leukemia 4.8% | MOLT-4 leukemia -20.8% | SR leukemia -32.3% | RPMI-8226 leukemia -16.6% | OVCAR-4 ovarian 6.15% | IGROV1 ovarian -36.6% | OVCAR-3 ovarian -3.03% | HS 578T breast -7.92%
inactive: EKVX NSCLC 24.5% | SN12C renal 62.5% | TK-10 renal 27.8% | A498 renal 21.1% | OVCAR-8 ovarian 45.4% | OVCAR-5 ovarian 54.6% | SK-OV-3 ovarian 82% | NCI/ADR-RES ovarian 56.8%

COc1cc(OC)c2sc(-c3ccc(-n4cncc4-c4ccc(OC)c(OC)c4)cc3)nc2c1
inactive: SK-MEL-2 melanoma 33.5% | EKVX NSCLC 54.7% | SN12C renal 72.3% | UO-31 renal 25.5% | TK-10 renal 71.9% | ACHN renal 38.7% | A498 renal 56.3% | CCRF-CEM leukemia 53.2% | SR leukemia 50.7% | RPMI-8226 leukemia 33.3% | OVCAR-8 ovarian 71% | OVCAR-5 ovarian 79.5% | SK-OV-3 ovarian 84.8% | IGROV1 ovarian 67.2% | OVCAR-3 ovarian 43.7% | HS 578T breast 75.5% | NCI/ADR-RES ovarian 56.4%
active: CAKI-1 renal 8.81%

O=C(Cn1c(=O)sc2nc3ccccc3nc21)Nc1ncc(Cc2cccc(Cl)c2Cl)s1
inactive: SK-MEL-2 melanoma 103% | EKVX NSCLC 75.1% | SN12C renal 92.2% | UO-31 renal 65.5% | TK-10 renal 95.5% | ACHN renal 100% | A498 renal 113% | CCRF-CEM leukemia 99.8% | MOLT-4 leukemia 99.8% | SR leukemia 101% | RPMI-8226 leukemia 97.5% | OVCAR-8 ovarian 97% | OVCAR-5 ovarian 101% | OVCAR-4 ovarian 102% | SK-OV-3 ovarian 95.1% | IGROV1 ovarian 81.3% | OVCAR-3 ovarian 111% | HS 578T breast 90.2% | NCI/ADR-RES ovarian 89.6%

CCCNC(=O)Oc1ccc(/C(=C(/C)Cc2ccc(OC)cc2)c2ccc(OCCCN(C)C)cc2)cc1
inactive: SK-MEL-2 melanoma 96.5% | EKVX NSCLC 85.7% | SN12C renal 84% | UO-31 renal 60.6% | TK-10 renal 88.3% | ACHN renal 99.4% | A498 renal 97.6% | CCRF-CEM leukemia 56.4% | MOLT-4 leukemia 33.1% | RPMI-8226 leukemia 77.3% | OVCAR-8 ovarian 86.5% | OVCAR-5 ovarian 94% | SK-OV-3 ovarian 98.3% | IGROV1 ovarian 91.1% | HS 578T breast 72.3% | NCI/ADR-RES ovarian 79.1%
active: SR leukemia 8.47%

CC1(C)CC2=C3C=C[C@@H]4[C@@]5(C)CCC(=O)C(C)(C)[C@@H]5CC[C@@]4(C)[C@]3(C)CC[C@@]2(C(=O)O)CC1=O
inactive: SK-MEL-2 melanoma 68.3% | EKVX NSCLC 63.3% | SN12C renal 85.1% | UO-31 renal 44.4% | TK-10 renal 61.2% | ACHN renal 40.8% | A498 renal 42.1% | CCRF-CEM leukemia 58% | MOLT-4 leukemia 54.6% | SR leukemia 71.7% | RPMI-8226 leukemia 31.8% | OVCAR-8 ovarian 89.6% | OVCAR-5 ovarian 93.2% | OVCAR-4 ovarian 64.5% | SK-OV-3 ovarian 84.3% | IGROV1 ovarian 85.3% | OVCAR-3 ovarian 60.1% | HS 578T breast 95.6% | NCI/ADR-RES ovarian 93.5%

CC(=O)N(N=Nc1ccccc1)c1cccc2ccccc12
inactive: SK-MEL-2 melanoma 20.1% | EKVX NSCLC 101% | SN12C renal 85.7% | UO-31 renal 61.2% | TK-10 renal 96.8% | A498 renal 115% | CCRF-CEM leukemia 79.8% | MOLT-4 leukemia 76.8% | SR leukemia 74.1% | RPMI-8226 leukemia 102% | OVCAR-8 ovarian 84.1% | OVCAR-5 ovarian 75.8% | OVCAR-4 ovarian 94.5% | SK-OV-3 ovarian 82.7% | IGROV1 ovarian 62.9% | OVCAR-3 ovarian 125% | HS 578T breast 101% | NCI/ADR-RES ovarian 78.5%
active: ACHN renal 8.59%

O=C1CC(N2C(=O)/C(=C/C(Cl)=C\c3ccc([N+](=O)[O-])cc3)SC2=S)C(=O)N1c1ccc(Cl)cc1 (centres undefined)
inactive: SK-MEL-2 melanoma 68.3% | EKVX NSCLC 32.3% | TK-10 renal 38% | A498 renal 55% | CCRF-CEM leukemia 11.4% | MOLT-4 leukemia 11.7% | OVCAR-8 ovarian 15.7% | OVCAR-5 ovarian 40.6% | SK-OV-3 ovarian 99.2% | IGROV1 ovarian 10.2% | HS 578T breast 21.7%
active: SN12C renal 4.02% | UO-31 renal -42.8% | ACHN renal 1.2% | SR leukemia 4.86% | RPMI-8226 leukemia -1.96% | OVCAR-4 ovarian 9.19% | OVCAR-3 ovarian -35.4% | NCI/ADR-RES ovarian 8.17%

COc1cc(/C=C\c2cc(/C=C\c3ccc(O)c(OC)c3)n(C(=O)COc3ccc(Cl)cc3Cl)n2)ccc1O
active: SK-MEL-2 melanoma -4.36% | SN12C renal 8.09% | CCRF-CEM leukemia 4.35% | MOLT-4 leukemia -0.332% | SR leukemia 0.0066% | RPMI-8226 leukemia -6.8% | OVCAR-8 ovarian 6.52% | SK-OV-3 ovarian -0.155%
inactive: EKVX NSCLC 38.4% | TK-10 renal 20.5% | ACHN renal 18.7% | CAKI-1 renal 14.8% | A498 renal 17.6% | OVCAR-5 ovarian 56.7% | OVCAR-4 ovarian 31.4% | IGROV1 ovarian 12.5% | OVCAR-3 ovarian 14% | HS 578T breast 10.2% | NCI/ADR-RES ovarian 21.5%

CNC(=O)c1cc(Oc2ccc3nc(NC(C)=O)sc3c2)ccn1
inactive: SK-MEL-2 melanoma 94.9% | EKVX NSCLC 97.8% | SN12C renal 106% | TK-10 renal 104% | ACHN renal 104% | CAKI-1 renal 89.2% | A498 renal 106% | CCRF-CEM leukemia 94.7% | MOLT-4 leukemia 90.4% | SR leukemia 85.4% | RPMI-8226 leukemia 93.8% | OVCAR-8 ovarian 99.9% | OVCAR-5 ovarian 103% | OVCAR-4 ovarian 95.9% | SK-OV-3 ovarian 107% | IGROV1 ovarian 104% | HS 578T breast 107% | NCI/ADR-RES ovarian 98.1%

Cc1cc(Cl)ccc1NC(=O)c1cc2ccccc2cc1O
active: SK-MEL-2 melanoma -2.55% | SN12C renal 3.74% | TK-10 renal -0.787% | ACHN renal 8.67% | CAKI-1 renal -5.76% | A498 renal -12.8% | CCRF-CEM leukemia 8.07% | SR leukemia 3.8% | RPMI-8226 leukemia 6.82% | OVCAR-8 ovarian 7.81% | OVCAR-3 ovarian -3.47% | HS 578T breast -7.72% | NCI/ADR-RES ovarian 4.6%
inactive: EKVX NSCLC 44.2% | MOLT-4 leukemia 17.7% | OVCAR-5 ovarian 30.5% | OVCAR-4 ovarian 22% | SK-OV-3 ovarian 36.7% | IGROV1 ovarian 17.9%

Cn1cc(-c2csc(-c3ccc(Cl)cc3)n2)c2cccnc21
inactive: OVCAR-8 ovarian 13.5% [100 µM]
active: SK-MEL-2 melanoma -22% [100 µM] | EKVX NSCLC -14.4% [100 µM] | SN12C renal -42.7% [100 µM] | TK-10 renal -26.1% [100 µM] | ACHN renal -50.9% [100 µM] | CAKI-1 renal -29.3% [100 µM] | A498 renal -79.9% [100 µM] | CCRF-CEM leukemia -18.8% [100 µM] | SR leukemia 0.516% [100 µM] | RPMI-8226 leukemia -24.4% [100 µM] | OVCAR-5 ovarian -49.3% [100 µM] | OVCAR-4 ovarian -28.1% [100 µM] | SK-OV-3 ovarian -57.1% [100 µM] | IGROV1 ovarian -21.5% [100 µM] | OVCAR-3 ovarian -75.7% [100 µM] | HS 578T breast 9.04% [100 µM] | NCI/ADR-RES ovarian -35.5% [100 µM]

COc1ccc2nc3ccc(OC)cc3c(SCCCN)c2c1
active: MOLT-4 leukemia -5.22% | SR leukemia -30.8% | RPMI-8226 leukemia -22.7%
inactive: SK-MEL-2 melanoma 110% | EKVX NSCLC 87.1% | SN12C renal 67.9% | TK-10 renal 114% | ACHN renal 43.7% | CAKI-1 renal 74.1% | A498 renal 83.2% | CCRF-CEM leukemia 10.5% | OVCAR-8 ovarian 76.1% | OVCAR-5 ovarian 83.2% | OVCAR-4 ovarian 63.9% | SK-OV-3 ovarian 95% | IGROV1 ovarian 97.2% | OVCAR-3 ovarian 71.3% | HS 578T breast 89.7% | NCI/ADR-RES ovarian 86.9%

Brc1c2c(c(Br)c3ccccc13)CCCC2
inactive: SK-MEL-2 melanoma 93.8% | EKVX NSCLC 97.2% | SN12C renal 94.2% | TK-10 renal 99.2% | ACHN renal 104% | CAKI-1 renal 99.2% | A498 renal 94.6% | CCRF-CEM leukemia 96.5% | MOLT-4 leukemia 95.8% | SR leukemia 99% | RPMI-8226 leukemia 100% | OVCAR-8 ovarian 91% | OVCAR-5 ovarian 104% | OVCAR-4 ovarian 112% | SK-OV-3 ovarian 89.5% | IGROV1 ovarian 98.1% | OVCAR-3 ovarian 110% | HS 578T breast 95.5% | NCI/ADR-RES ovarian 107%

CCN1C(=O)N(CC)C2C1NN=c1s/c(=C\c3cccc([N+](=O)[O-])c3)c(=O)n12 (centres undefined)
active: OVCAR-8 ovarian 6.8% | OVCAR-3 ovarian 1.4% | NCI/ADR-RES ovarian 9.2%
inactive: SK-MEL-2 melanoma 43.4% | EKVX NSCLC 50.5% | SN12C renal 25.5% | TK-10 renal 69.6% | ACHN renal 32.9% | CAKI-1 renal 25.7% | A498 renal 13% | CCRF-CEM leukemia 10.8% | MOLT-4 leukemia 15.6% | SR leukemia 12.7% | RPMI-8226 leukemia 22.8% | OVCAR-5 ovarian 33% | OVCAR-4 ovarian 51.1% | SK-OV-3 ovarian 38.3% | IGROV1 ovarian 22.6% | HS 578T breast 17.6%

CC/C(=C(/c1ccc(Cl)cc1)c1ccc(OCCN2CCCC2)cc1)c1ccc(OC)cc1
active: SR leukemia -16.1%
inactive: SK-MEL-2 melanoma 105% | EKVX NSCLC 65.1% | SN12C renal 79.5% | TK-10 renal 76.9% | ACHN renal 78.6% | CAKI-1 renal 82% | A498 renal 108% | CCRF-CEM leukemia 40.6% | MOLT-4 leukemia 32% | RPMI-8226 leukemia 12.2% | OVCAR-8 ovarian 69.4% | OVCAR-5 ovarian 72.9% | OVCAR-4 ovarian 72.6% | SK-OV-3 ovarian 101% | IGROV1 ovarian 81.8% | OVCAR-3 ovarian 78.7% | HS 578T breast 100% | NCI/ADR-RES ovarian 66.7%

— PubChem BioAssay (NCI)
